From PubChem BioAssay (NCATS)
Inconclusive results are not listed. Entries that show only a call come without a potency. Activity calls are given as the source filed them. Calls follow the shape of the dose curve; as a rule, active = well fitted curve in the direction sought with a large enough effect; inconclusive = small, poorly fitted or top-dose-only effect, or another doubt; inactive = no such curve, though single readings can be large; an effect the other way counts as inactive or inconclusive.

Assays:
[1] = qHTS of pediatric cancer cell lines to identify multiple opportunities for drug repurposing: Primary screen for Rh41 cells (AID 1347108); also: nearly all actives have a fitted effect of over 70% in size; also: potency is read from the fitted curve at half-maximal effect
In short: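 500-1,000 cells/well; 5 h pre-incubation 37 °C/5% CO2; compound pinned; 48 h; CellTiter-Glo, 15 min RT; luminescence. MIPE 11-pt from 0.78 nM, NPC 8-pt from 0.59 nM final. Bortezomib 2.3 µM final as positive control.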

[2] = qHTS of pediatric cancer cell lines to identify multiple opportunities for drug repurposing: Primary screen for Rh30 cells (AID 1347107); also: series mostly up to about 46 µM; nearly all actives have a fitted effect of over 75% in size
In short: (§1)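 Cells (500-1,000/well) in growth media were settled 5 h at 37 degrees C, then given compounds for 48 h. Viability was read as CellTiter-Glo luminescence. Primary runs used MIPE at 11 points (0.78 nM-46 µM) and NPC at 8 points (0.59 nM-46 µM); follow-ups used 11 points.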

[3] = qHTS of pediatric cancer cell lines to identify multiple opportunities for drug repurposing: Confirmatory screen for A673 cells (AID 1347110);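 also: potency is read from the fitted curve at half-maximal effect; cells exposed to compound for 48 h before the viability read; nearly all actives have a fitted effect of over 65% in size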
In short: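 Concentration-response curves came straight from titrations: 11 points (0.78 nM to 46 µM) for MIPE and several concentrations (0.59 nM to 46 µM) for NPC in primary, 11 points in follow-up. Readout: ATP luminescence at 48 h.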

[4] = qHTS of pediatric cancer cell lines to identify multiple opportunities for drug repurposing: Confirmatory screen for SK-N-MC cells (AID 1347111);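 also: potency is read from the fitted curve at half-maximal effect; cells exposed to compound for 48 h before the readout; nearly all actives have a fitted effect of over 70% in size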
In short: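 Metabolically active cells were quantified by ATP-dependent luminescence (CellTiter-Glo, 15 min at room temperature) following 48 h treatment. Cells had been plated at 500-1,000 per well and settled for 5 h beforehand.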

[5] = qHTS of pediatric cancer cell lines to identify multiple opportunities for drug repurposing: Confirmatory screen for LAN-5 cells (AID 1347113); also: potency is read from the fitted curve at half-maximal effect; nearly all actives have a fitted effect of over 65% in size
In short: as §1

[6] = qHTS of pediatric cancer cell lines to identify multiple opportunities for drug repurposing: Confirmatory screen for DAOY cells (AID 1347114); also: nearly all actives have a fitted effect of over 65% in size; also: potency is read from the fitted curve at half-maximal effect
In short: (§2)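 Viability measured as metabolically active cells via CellTiter-Glo luminescence following 48 hours of compound exposure, 11-point dilutions in confirmatory testing. 500-1,000 cells/well plated 5 hours before dosing; controls were DMSO and 2.3 µM bortezomib.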

[7] = qHTS of pediatric cancer cell lines to identify multiple opportunities for drug repurposing: Confirmatory screen for NB-EBc1 cells (AID 1347115);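 also: cells exposed to compound for 48 h before the viability read; nearly all actives have a fitted effect of over 45% in size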; also: potency is read from the fitted curve at half-maximal effect
In short: as §1

[8] = qHTS of pediatric cancer cell lines to identify multiple opportunities for drug repurposing: Confirmatory screen for SJ-GBM2 cells (AID 1347116); also: nearly all actives have a fitted effect of over 60% in size; also: potency is read from the fitted curve at half-maximal effect
In short: as §2

[9] = qHTS of pediatric cancer cell lines to identify multiple opportunities for drug repurposing: Confirmatory screen for BT-37 cells (AID 1347117); also: nearly all actives have a fitted effect of over 55% in size; also: potency is read from the fitted curve at half-maximal effect
In short: as §1

[10] = qHTS of pediatric cancer cell lines to identify multiple opportunities for drug repurposing: Confirmatory screen for TC32 cells (AID 1347118);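 also: potency is read from the fitted curve at half-maximal effect; cells exposed to compound for 48 h before the read; nearly all actives have a fitted effect of over 65% in size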
In short: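 TC32 cells, 500-1,000/well in growth medium, compound-treated 48 h at 37 °C; viability from CellTiter-Glo luminescence. Primary screen: MIPE 11-point (0.78 nM–46 µM final), NPC 8-point (0.59 nM–46 µM final); confirmatory at 11-point dilutions.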

[11] = qHTS of pediatric cancer cell lines to identify multiple opportunities for drug repurposing: Confirmatory screen for MG 63 (6-TG R) cells (AID 1347119); also: nearly all actives have a fitted effect of over 55% in size; also: potency is read from the fitted curve at half-maximal effect
In short: as §1

[12] = qHTS of pediatric cancer cell lines to identify multiple opportunities for drug repurposing: Confirmatory screen for Rh41 cells (AID 1347123);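 also: 48 h compound exposure; nearly all actives have a fitted effect of over 60% in size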; also: potency is read from the fitted curve at half-maximal effect
In short: as §1

[13] = qHTS of pediatric cancer cell lines to identify multiple opportunities for drug repurposing: Confirmatory screen for RD cells (AID 1347124); also: potency is read from the fitted curve at half-maximal effect
In short: as §1

[14] = qHTS of pediatric cancer cell lines to identify multiple opportunities for drug repurposing: Confirmatory screen for Rh18 cells (AID 1347125); also: nearly all actives have a fitted effect of over 55% in size; also: potency is read from the fitted curve at half-maximal effect
In short: as §1

[15] = qHTS of pediatric cancer cell lines to identify multiple opportunities for drug repurposing: Confirmatory screen for Rh30 cells (AID 1347126); also: nearly all actives have a fitted effect of over 55% in size; also: potency is read from the fitted curve at half-maximal effect
In short: as §1

[16] = qHTS of pediatric cancer cell lines to identify multiple opportunities for drug repurposing: Confirmatory screen for OHS-50 cells (AID 1347128); also: potency is read from the fitted curve at half-maximal effect
In short: as §1

[17] = qHTS of pediatric cancer cell lines to identify multiple opportunities for drug repurposing: Confirmatory screen for BT-12 cells (AID 1347112); also: nearly all actives have a fitted effect of over 55% in size; also: potency is read from the fitted curve at half-maximal effect
In short: as §1

Furin (Homo sapiens) = Furin (Homo sapiens) (UniProt P09958); assay: Furin counterscreen qHTS for Zika virus inhibitors (AID 1347149);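 also: purified recombinant full-length human furin enzyme at 5 nM; fluorescence gain from furin cutting a BOC-RVRR-AMC peptide substrate over 15 min; top concentration of the series differs between compounds; nearly all actives have a fitted effect of over 70% in size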
Sequence of Furin (Homo sapiens) (P09958 whole entry, looked up): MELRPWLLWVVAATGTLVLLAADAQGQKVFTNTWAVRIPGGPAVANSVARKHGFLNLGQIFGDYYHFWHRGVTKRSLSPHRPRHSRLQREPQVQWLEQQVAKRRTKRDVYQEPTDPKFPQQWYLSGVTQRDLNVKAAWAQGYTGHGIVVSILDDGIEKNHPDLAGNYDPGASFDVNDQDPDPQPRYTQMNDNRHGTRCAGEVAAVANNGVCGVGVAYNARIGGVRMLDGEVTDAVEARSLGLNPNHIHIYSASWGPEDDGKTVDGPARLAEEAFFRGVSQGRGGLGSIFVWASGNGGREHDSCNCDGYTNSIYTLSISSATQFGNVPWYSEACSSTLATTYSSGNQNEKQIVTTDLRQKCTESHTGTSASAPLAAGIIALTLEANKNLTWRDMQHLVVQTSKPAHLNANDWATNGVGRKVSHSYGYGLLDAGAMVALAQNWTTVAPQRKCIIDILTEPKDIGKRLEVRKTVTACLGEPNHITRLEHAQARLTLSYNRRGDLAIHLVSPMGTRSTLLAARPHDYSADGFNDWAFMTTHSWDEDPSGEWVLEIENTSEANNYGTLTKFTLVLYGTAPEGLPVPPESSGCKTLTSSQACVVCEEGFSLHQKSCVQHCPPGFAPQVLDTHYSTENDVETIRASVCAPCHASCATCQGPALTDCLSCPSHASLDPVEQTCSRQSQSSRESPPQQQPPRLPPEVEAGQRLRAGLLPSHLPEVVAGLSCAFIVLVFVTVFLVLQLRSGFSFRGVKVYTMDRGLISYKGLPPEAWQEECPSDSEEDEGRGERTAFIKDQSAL
In short: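 Fluorogenic cleavage of BOC-RVRR-AMC (2 microM final, Km ~15 µM) was monitored (ex 340, em 450 nm) at 37C after 15 min RT preincubation of 5 nM furin with compounds in HEPES pH 7.0 buffer with CaCl2 and Triton X-100. Percent inhibition was fitted to a 4-parameter Hill curve.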

[18] = test system: Zika virus NS2B-NS3 protease (unlinked); assay: Optimization of GU AMC qHTS for Zika virus inhibitors: Unlinked NS2B-NS3 protease assay (AID 1347151); also: nearly all actives have a fitted effect of over 80% in size; also: potency is read from the fitted curve at half-maximal effect
In short: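 Fluorescence read-out (340 nm ex / 450 nm em) of AMC peptide cleavage, taken immediately and after 15 min at room temperature (~20% conversion). Enzyme was the unlinked NS2B–NS3 complex at 25 nM in Tris pH 8.0 buffer.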

[19] = biological target: N-terminal Xaa-Pro-Lys N-methyltransferase 1 (Homo sapiens) (UniProt Q9BV86); assay: qHTS Assay for Inhibitors of N-terminal methyltransferase 1 (NTMT1): LOPAC validation of the NTMT1 SAHH-coupled ThioGlo3 Assay (AID 1347143); also: potency is read from the fitted curve at half-maximal effect; nearly all actives have a fitted effect of over 70% in size
Sequence of N-terminal Xaa-Pro-Lys N-methyltransferase 1 (Homo sapiens) (Q9BV86 whole entry, looked up): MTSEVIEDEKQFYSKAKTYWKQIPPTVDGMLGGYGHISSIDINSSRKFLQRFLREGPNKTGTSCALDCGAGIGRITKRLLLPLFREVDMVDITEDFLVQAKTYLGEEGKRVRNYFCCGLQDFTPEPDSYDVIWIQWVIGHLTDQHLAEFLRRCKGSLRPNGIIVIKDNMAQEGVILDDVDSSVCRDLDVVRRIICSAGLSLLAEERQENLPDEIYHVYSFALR
In short: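 Fluorescence read-out (excitation 340nm, emission 450nm) of SAH-derived thiol, measured via SAHH coupling and ThioGlo3, taken immediately and after a 30 min room-temperature reaction, then normalized to the background read. Enzyme: NTMT1 at 125nM; cofactor SAM 100uM in the added reagent.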

Cc1ccc(O)c2ncccc12
Potency [1]: 4.73 µM (active)

COCc1c(C(C)C)nc(C(C)C)c(/C=C/[C@@H](O)C[C@@H](O)CC(=O)O)c1-c1ccc(F)cc1
Potency [2]: inactive
Potency [3]: 0.414 µM (active)
Potency [4]: 2.93 µM (active)
Potency [5]: 13.1 µM (active)
Potency [6]: 0.414 µM (active)
Potency [7]: 4.14 µM (active)
Potency [8]: 2.61 µM (active)
Potency [9]: 1.65 µM (active)
Potency [10]: 0.928 µM (active)
Potency [11]: 0.0369 µM (active)
Potency [12]: 2.33 µM (active)
Potency [13]: 0.928 µM (active)
Potency [14]: 0.522 µM (active)
Potency [15]: 0.414 µM (active)
Potency [16]: 0.465 µM (active)

CN=C(NC#N)NCCSCc1csc(N=C(N)N)n1
Potency [1]: inactive

COc1c(C)c2c(c(O)c1C/C=C(\C)CCC(=O)O)C(=O)OC2
Potency [2]: inactive
Potency [3]: 2.61 µM (active)
Potency [17]: 4.65 µM (active)
Potency [12]: 1.17 µM (active)
Potency [14]: 1.31 µM (active)
Potency [15]: 1.31 µM (active)
Potency (Furin (Homo sapiens)): inactive
Potency [18]: 24.1 µM (active)

COc1cc(-c2ccc(=O)[nH]n2)ccc1OC(F)F
Potency [1]: inactive

C[C@]12C=CC(=O)C=C1CC[C@@H]1[C@@H]2[C@@H](O)C[C@@]2(C)[C@H]1CC[C@]2(O)C(=O)CO
Potency [2]: inactive
Potency [1]: inactive
Potency [17]: inactive
Potency [6]: inactive
Potency [7]: inactive
Potency [8]: inactive
Potency [9]: inactive
Potency [10]: 26.1 µM (active)
Potency [11]: inactive
Potency [12]: inactive
Potency [13]: inactive
Potency [14]: inactive
Potency [15]: inactive
Potency [16]: inactive

Oc1ccc(O)cc1
Potency [2]: inactive
Potency [7]: 14.7 µM (active)
Potency [8]: inactive
Potency [9]: inactive
Potency [10]: 20.8 µM (active)
Potency [11]: inactive
Potency [13]: inactive
Potency [15]: inactive
Potency [16]: inactive
Potency [19]: 31.6 µM (active)
Potency [18]: inactive

CC/C(=C(/CC)c1ccc(O)cc1)c1ccc(O)cc1
Potency [1]: inactive
